Assay outcomes (PubChem)
HEK293 tox: cytotoxic in the GLP-1 receptor inverse agonist counter-screen; HEK293 cAMP-luciferase reporter cells, luminescence, 24 h; Potency, µM (doses to about 38.3 µM), without a hit: at the highest dose activity change, negative = inhibition, hits mostly inhibitors; 410,000 compounds, 0.13% hits; AID 624418;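 also: loss of luciferase light is scored as toxicity; % is scaled to controls: 0 for no effect and ±100 for the full control effect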
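Seeding density was 200 cells/uL; after overnight-length (12 h) culture, 23 nL compounds went on for 24 h at 37 °C. Readout used a luciferase detection reagent, luminescence taken after 12 min at room temperature.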
RORgamma inh: ROR gamma (mouse) transcription inhibition | P51450 | Drosophila S2 Gal4-RORgamma UAS-luciferase reporter, 20 h | Potency, µM (series often up to 53.6 µM), for the others: at the highest dose activity change, negative = inhibition, hits mostly inhibitors | 310,000 compounds, 5.4% hits; also: % is scaled to controls: 0 for no effect and ±100 for the full control effect; nearly all actives have a fitted effect of over 60% in size
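ROR gamma transcriptional activity was tracked as Gal4-UAS luciferase output in stably transfected Drosophila Schneider cells, with compound added 1 hr before 700 uM copper sulfate induction and a 20 hr ambient-temperature incubation.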
GLP1R inv ag: inverse agonists of human GLP-1 receptor; 410,000 compounds, 1.6% hits; P43220; HEK293 GLP-1R CRE-luciferase, luminescence, 24 h; GLP-1R form is constitutively active; Potency, µM (series often up to 38.3 µM), for inactives: top-dose activity change, negative = inhibition, hits mostly inhibitors; also: % is scaled to controls: 0 for no effect and ±100 for the full control effect; nearly all actives have a fitted effect of over 55% in size
Target sequence (P43220 whole entry, looked up): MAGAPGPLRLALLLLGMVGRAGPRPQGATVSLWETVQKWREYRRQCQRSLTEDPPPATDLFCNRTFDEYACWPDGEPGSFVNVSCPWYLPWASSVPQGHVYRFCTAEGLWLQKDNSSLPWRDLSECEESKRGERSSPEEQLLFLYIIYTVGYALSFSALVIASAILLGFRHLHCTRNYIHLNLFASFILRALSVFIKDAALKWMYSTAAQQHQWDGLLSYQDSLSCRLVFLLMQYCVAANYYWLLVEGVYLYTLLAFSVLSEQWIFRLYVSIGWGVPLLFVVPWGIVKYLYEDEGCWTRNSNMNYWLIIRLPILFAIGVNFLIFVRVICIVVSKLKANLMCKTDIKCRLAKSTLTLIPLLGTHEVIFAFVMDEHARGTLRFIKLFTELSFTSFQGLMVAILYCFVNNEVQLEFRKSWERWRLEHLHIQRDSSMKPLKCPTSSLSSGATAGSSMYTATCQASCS
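Inverse agonists were sought by their lowering of basal cAMP reporter luciferase output in HEK293 cells stably carrying constitutively active human GLP-1R, after 24 h compound treatment.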
GLP1R ag: GLP-1 receptor (human) agonism. 380,000 compounds, 0.007% hits. Potency, µM (highest dose often 45.6 µM), for the others: at the highest dose activation, most hits filed as activators. HEK293 GLP-1R CRE-luciferase, luminescence, 4-6 h; cells express a hypersensitive GLP-1R form. AID 624172. P43220; also: % of control where 0% means no effect
VP16 counter: Gal4-VP16 reporter inhibition counter-screen | Drosophila S2 Gal4-VP16 UAS-luciferase, luminescence, 20 h | Potency, µM (top dose mostly 53.6 µM), for inactives: at the top dose activity, negative = inhibition, hits mostly inhibitors | 310,000 compounds, 3.5% hits;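 also: Gal4-VP16 expression switched on by copper sulfate through the metallothionein promoter; % is scaled to controls: 0 for no effect and ±100 for the full control effect; nearly all actives have a fitted effect of over 50% in size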
* hit, by the source's call; ? = inconclusive; · = no result shown; ! = not active in a repeat; [ ] = remark or other dose. The list is not random: actives were taken first. Their share in the collection is about 5.9%. Calls follow the shape of the dose curve; as a rule, active = well fitted curve in the direction sought with a large enough effect; inconclusive = small, poorly fitted or top-dose-only effect, or another doubt; inactive = no such curve, though single readings can be large; an effect the other way counts as inactive or inconclusive. Potency is read from the fitted curve at half-maximal effect.

SMILES | HEK293 tox | RORgamma inh | GLP1R inv ag | GLP1R ag | VP16 counter
Cc1cc(C)cc(C(=O)/C=C2\NC(=O)CS2)c1 | 10.2% | 3.98µM* | -1.7% | -0.2% | 5.62µM*
CCOc1ccc(N=C(C)Nc2ccc(OCC)cc2)cc1 | · | · | · | -4.3% | ·
CCN(CC)CCN(C(=O)c1cc2ccccc2cc1OC)c1nc2ccc(OC)cc2s1 | -22.6% | -7.2% | 5.62µM* | -7.1% | ?
CNC(=S)N/N=C/c1c(C)cccc1Cl | ? | 2.24µM* | ? | 6.0% | 3.98µM*
COc1ccccc1NC(=S)NC(C)C(c1cccs1)N1CCOCC1 (stereo not given) | -8.8% | 12.6µM* | -17.1% | 14.3% | ?
Cc1cc(C)cc(-n2c(C)cc(/C=N/NC(=O)c3cccc([N+](=O)[O-])c3C)c2C)c1 | ? | 2.82µM* | ? | -4.7% | 4.47µM*
Oc1ccc(Nc2nc(-c3ccc(Cl)cc3)cs2)cc1 | · | ? | · | · | 14.1µM*
Cc1ccccc1NC(=O)CCn1nc(-c2ccc(Cl)cc2)c2ccccc2c1=O | -1.7% | · | -8.5% | · | ·
CCOc1ccc(/C=N/n2c(-c3ccccc3)n[nH]c2=S)cc1 | -6.6% | 1.58µM* | 7.5% | -4.8% | ?
COC(=O)c1cn(NC(=O)c2cnccn2)c(=O)c2ccccc12 | -9.0% | 12.6µM* | -27.8% | -4.3% | ?
CC(C)OCCCn1c(=O)c2ccccc2n2c(-c3ccc(F)c(F)c3)nnc12 | 2.6% | · | 5.7% | · | ·
CNC(=O)c1cc2c(cn1)[nH]c1ccccc12 | 4.5% | -42.9% | 21.0% | -1.6% | -7.5%
Cc1cccn2c(=O)c3cc(C#N)c(=O)n(-c4nnc(SCc5ccc(Cl)cc5)s4)c3nc12 | 48.7% | · | 4.3% | · | ·
O=S(=O)(c1cccs1)N1CN(Cc2ccco2)c2nc3ccccc3nc21 | -16.0% | ? | 1.78µM* | 22.7% | -24.3%
Cc1ccc(-c2nc(-c3ccncc3)no2)cc1C | -3.8% | 8.91µM* | 0.7% | 21.8% | ?
CCOc1ccc(NC(=O)c2cc(S(=O)(=O)N3CCC(C)CC3)cn2C)cc1 | 5.9% | · | 3.0% | -0.6% | ·
CCOC(=O)N1CCN(S(=O)(=O)c2ccc(C(=O)N(CCCN(C)C)c3nc4ccc(OC)cc4s3)cc2)CC1 | -4.8% | -20.7% | ? | -1.6% | -0.5%
CCCN(CCC)S(=O)(=O)c1ccc(C(=O)Nc2nnc(-c3cccc(OC)c3)o2)cc1 | -6.8% | 0.398µM* | 22.4% | -12.3% | 0.631µM*
Cn1c(-c2ccc(F)cc2)cnc1SCC(=O)N1CCCc2ccccc21 | -14.8% | -22.5% | -28.1% | -4.1% | 0.7%
N#Cc1ncc(Cc2ccccc2)nc1C#N | ? | 18.6%[1.91 µM] | ? | -6.7% | 14.1µM*
CCOC(=O)C1=C(C)NC(C)=C(C(=O)OCC)C1c1sccc1C | -18.0% | 8.0% | 7.94µM* | 4.3% | -18.2%
O=C(NC(=S)Nc1ccccc1)c1ccc(-c2ccccc2)cc1 | 4.2% | 3.55µM* | -1.0% | -13.6% | 4.47µM*
COc1ccccc1/C=C/c1ccc2cccc(O)c2n1 | ? | 3.98µM* | ? | -5.4% | ?
C=CCNC(=S)Nc1sc2c(c1C(=O)OCC)CC(C(C)C)OC2 (stereo not given) | ? | 5.01µM* | -16.5% | -9.7% | 4.47µM*
Cc1ccccc1NC(=S)N1CCCC1 | -10.2% | -33.5% | 2.5% | -2.4% | -5.3%
SMILES | HEK293 tox | RORgamma inh | GLP1R inv ag | GLP1R ag | VP16 counter
COc1ccc(-c2nc3ccccc3s2)cc1NC(=O)c1ccc(F)cc1 | 1.5% | · | 12.1% | · | ·
Cc1ccc(-n2c(Cc3cccc4ccccc34)n[nH]c2=S)c(C)c1 | 0.2% | 1.12µM* | ? | -4.2% | ?
COc1cc(NC(=S)NCc2cccnc2)cc(OC)c1 | -8.2% | ? | 19.8% | -3.6% | -7.2%
S=C(Nc1cc(Cl)cc(Cl)c1)NC1CCN(Cc2ccccc2)CC1 | ? | ? | 3.98µM* | -1.9% | ?
CN(C)/C=N/C(=S)Nc1ccc(Cl)cc1 | 9.7%[7.66 µM] | 6.31µM* | 7.4%[7.66 µM] | 8.8% | -10.0%[10 µM]
N#C/C(=C\c1ccccc1)C(=O)NNS(=O)(=O)c1cccc([N+](=O)[O-])c1 | 5.0% | · | 5.3% | -18.7% | ·
COc1cc(Nc2nn(-c3ccc(OC(F)(F)F)cc3)nc2C(C)=O)cc(OC)c1 | 0.2% | · | 10.2% | · | ·
Cc1ccc(-c2cnn(-c3ccccc3)c2N)cc1 | 23.9% | ? | ? | -1.0% | ?
O=C(NC(=S)N1CCCC1)c1ccc(Cl)cc1 | -17.4% | 11.4% | 10.0% | 9.1% | 14.3%
CO/N=C(\C)CCN1CCCc2nc(C)c(C)cc21 | · | 9.4%[10 µM] | · | · | -2.9%[10 µM]
Cc1cc(NC(=S)N(Cc2ccc(Cl)cc2)Cc2ccc(C(=O)O)cc2)ccc1Cl | -8.6% | 40.1% | 8.91µM* | 0.0% | -7.7%
COc1ccc(CNC(=O)C2CCCN(C(=O)N3CCOc4ccccc43)C2)cc1 (stereo not given) | 3.5% | · | -3.1% | · | ·
CC(C)(C)c1ccc(OCCC(=O)Nc2cccc(S(=O)(=O)N3CCCC3)c2)cc1 | ? | · | ? | -0.7% | ·
O=C(c1ccc(Cl)cc1)c1cc([N+](=O)[O-])ccc1N1CCOCC1 | ? | 3.6% | ? | 26.2% | -1.7%
c1ccc(-n2ncc3c(NC4CCCCCC4)ncnc32)cc1 | -19.0% | -6.0% | 5.62µM* | 10.9% | -5.6%
COc1cc(OC)cc(-c2nc(-c3cccs3)no2)c1 | 5.7% | 23.9% | 6.0% | 4.4% | -22.0%
COc1ccc(CCN2CCC(Nc3nc4ccccc4n3Cc3ccc(F)cc3)CC2)cc1 | ? | 14.1µM*! | ? | -0.6% | ?
CC(C)(C)NC(=O)C(=O)N/N=C/c1ccc(Br)cc1 | -0.6% | -7.2% | -5.3% | 1.1% | -3.6%
O=C(N/N=C1/C[C@@H](O)[C@@H](O)[C@@H]2[C@@H]3C(=O)N(C[C@@H]4CCCO4)C(=O)[C@H]3CC[C@@H]12)OCc1ccccc1 | · | 5.6%[10 µM] | · | · | 6.3%[10 µM]
CCCN(CCC)c1ncnc2c1cnn2-c1ccc(OC)cc1 | -3.3% | -2.5% | 10µM* | 10.9% | ?
CCOC(=O)Nc1ccc2c(c1)N(C(=O)CN1CCN(C)CC1)c1ccccc1S2 | ? | 12.1% | ? | 5.4% | -12.3%
COc1ccc(Cn2ccnc2SCC(=O)NCc2ccccc2)cc1 | -4.6% | · | -12.8% | · | ·
Cc1ccn2cc(CSc3ccccc3N)nc2c1 | -9.2% | 12.6µM* | -0.6% | -11.3% | -6.8%
